Data taken from PubChem BioAssay AID2391 (Southern Research Specialized Biocontainment Screening …, 2010).
In all, about 310,000 compounds went through this assay and about 410 (0.13%) were called active. Another 2% or so got no clear call; they are omitted. How the calls were made is not given here. Only a sample is shown. Results with a measured potency or affinity are listed apart.

test: inhibition of RSV-induced cytopathic effect – HEp-2 cells, primary 10 µM value included (AID 2391); details: at 10 µM, active compounds read high

CPE inhibition, inactive:
COc1ccc(N(CC(=O)NCc2ccc(Cl)cc2)S(=O)(=O)c2c(C)n[nH]c2C)cc1 2.71%, O=C(O)c1cc(NS(=O)(=O)c2cccs2)cc(NS(=O)(=O)c2cccs2)c1 0.42%, COc1ccc(-c2cc3nc(C)cc(C)n3n2)cc1 2.75%, Cc1cc(C)n2nc(-c3ccccc3)cc2n1 -2.3%, COc1ccc(CNc2ncnc3sccc23)cc1OC 0.7%, COc1ccccc1CC(=O)Nc1cc(S(=O)(=O)N2CCOCC2)ccc1N1CCOCC1 0.24%, COc1ccc(NCC(=O)Nc2cc(S(=O)(=O)N3CCOCC3)ccc2N2CCOCC2)c(OC)c1 1.68%, CC1CCCC(C)N1C(=O)CSc1nccc(=O)[nH]1 (configuration not stated) 0.35%, Nc1ccc(C(=O)OCc2nc3ccccc3[nH]2)cc1 1.24%, COC(=O)c1ccc(C(=O)OCc2nc3cc4ccccc4cc3[nH]2)cc1 2.73%, Cc1ccc2nc(Cc3ccc(N)cc3)[nH]c2c1 -0.3%, Nc1ccc2nc(Cc3ccccc3)[nH]c2c1 -1.63%, Cc1cccc(N2CCN(C(=O)C3CCC(=O)N(C4CC4)C3)CC2)c1C (configuration not stated) -0.26%, O=C(Cc1ccc(-n2c(=O)c3ccccc3n(CC(=O)Nc3ccc(F)cc3F)c2=O)cc1)NCc1ccco1 -0.99%, CCN(CC(=O)Nc1ccc(OC)cc1)C(=O)c1ccccc1Sc1ccccc1C#N -1.42%, Cc1ccccc1NC(=O)C1CCCN(S(=O)(=O)c2cccc3cccnc23)C1 (configuration not stated) 0.2%, COc1ccc(NC(=O)C2CCCN2S(=O)(=O)c2cccc3cccnc23)c(OC)c1 (configuration not stated) 7.4%, COc1ccccc1CNC(=O)C1CCCN(S(=O)(=O)c2cccc3cccnc23)C1 (configuration not stated) 0.63%, COc1ccccc1CNC(=O)C1CCN(S(=O)(=O)c2cccc3cccnc23)CC1 3.16%, Cc1cc(C)cc(NC(=O)C2CCCN2S(=O)(=O)c2cccc3cccnc23)c1 (configuration not stated) 58.5%, Cc1ccc(NC(=O)C2CCCN2S(=O)(=O)c2cccc3cccnc23)cc1F (configuration not stated) 52.8%, COc1cccc(CN2CC(C(=O)NCCn3ccc(C)n3)CCC2=O)c1 (configuration not stated) 0.1%, Cc1ccc2[nH]c(=O)c(N3CCOCC3)c(-c3ccccc3)c2c1 0.29%, CSCCC1NC(=O)N(CC(=O)Nc2c(C(C)C)cccc2C(C)C)C1=O (configuration not stated) -0.56%, C/C(CCc1ccccc1)=N\NC(=O)CC(=O)NCCc1ccccc1 1.3%, CCSc1nnc(SCC(=O)N2CCN(C(=O)c3ccco3)CC2)s1 1.6%, Cc1ccc(-c2noc(CCC(=O)NCCc3ccccc3Cl)n2)cc1 15.4%, Cc1ccc2c(c1)cc(C(=O)N[C@@H](Cc1ccccc1)C(=O)O)n2C 1.38%, COc1ccc(CNC(=O)c2cc3c(=O)[nH]c4ccccc4c3n2C)cc1 2.27%, Cc1ccc(CNC(=O)c2cc3c(=O)n(C)c4ccccc4c3n2C)cc1 0.79%, CCOc1ccc(CNC(=O)CCn2c(=O)oc3ccccc32)cc1 2.74%, Cn1c(C(=O)NCc2cccs2)cc2c(=O)n(C)c3ccccc3c21 0.91%, Cn1c(C(=O)NCC2CCCO2)cc2oc3ccccc3c21 (configuration not stated) 3.52%, Cc1c(C(=O)NCc2cccs2)oc2ccccc12 6.49%, COCCNC(=O)c1cc2oc3ccccc3c2n1C 1.43%, NC(=O)c1ccc(OCC2CCCO2)cc1 (configuration not stated) 0.89%, Cc1cccc(COCC(CC(C)C)N2CCN(C(=O)c3ccc(C(C)(C)C)cc3)CCC2=O)c1 (configuration not stated) -2.89%, COCCn1c(-c2ccccc2)nc2oc3ccccc3c(=O)c2c1=O 1.49%, O=C(c1ccccc1Br)N1N=C(c2ccccc2)CC1c1ccccc1F (configuration not stated) 13.7%, Cc1c(C)c2ccc(OCC(=O)NCc3ccccn3)cc2oc1=O 1.94%, Cc1cc(=O)oc(C)c1C(=O)NCCc1ccccc1 -0.07%, CCC(=O)Nc1sc2c(c1C(=O)OC)CCN(Cc1ccccc1)C2 -0.39%, Cc1ccc(C(CC(=O)O)C2CCOC(C)(C)C2)cc1 (configuration not stated) 0.31%, c1ccc(Cn2nnc3c(N4CCCC4)ncnc32)cc1 -0.08%, c1ccc(Cn2nnc3c(N4CCOCC4)ncnc32)cc1 1.51%, Cc1nnc2sc(-c3cccc(F)c3)nn2c1=O 0.29%, CC(C)CN1CCN(Cc2cnc(-c3ccc(Cl)cc3)nc2)CC1CCO (configuration not stated) 19.2%, O=C(Nc1nnc(C2=COCCO2)o1)c1ccc([N+](=O)[O-])cc1 0.76%, CCc1cccc(C)c1NC(=O)C1CC=CCC1C(=O)O (configuration not stated) -1.43%, O=c1oc(/C=C/c2ccco2)nc2sc3c(c12)CCC3 2.04%, COc1ccc(/C=C/c2nc3sc4c(c3c(=O)o2)CCC4)cc1 2.5%, Cc1ccc(OCC(=O)N2c3ccccc3CC2C)c([N+](=O)[O-])n1 (configuration not stated) -0.02%, COc1ccc(/C(C)=N/Nc2ccc(C(=O)O)cc2)c(OC)c1 1.98%, O=C(NN=C1c2ccccc2-c2ccccc21)c1ccccn1 1.09%, COc1ccc(OC)c(/C(C)=N/Nc2ccc(C(=O)O)cc2)c1 0.2%, CCN(CC)CCOc1ccc2c(c1)C(=NNC(=O)c1ccccn1)c1cc(OCCN(CC)CC)ccc1-2 -1.74%, COc1ccc2[nH]c(C)c(C(=O)CN3CCN(C/C=C/c4ccccc4)CC3)c2c1 4.44%, CC(C)C1Cc2c(sc3c2c(=O)n(-c2ccccc2)c2n[nH]c(=S)n32)CO1 (configuration not stated) 2.95%, CC(/C=N/NC(=O)c1cc(-c2ccc(C)o2)[nH]n1)=C\c1ccccc1 0.3%, COc1cccc(NC(=O)NCCCCc2ccccc2)c1 6.21%, Cc1cc(C(C)(C)C)c(O)c(C(C)(C)C)c1 -0.15%, CC(C)(C)c1ccc(O)c(O)c1 3.31%
